{
  "source": "paper PMC7862700",
  "about": "“An all-to-all approach to the identification of sequence-specific readers for epigenetic DNA modifications on cytosine”",
  "assay_in_all_cases": "DAPPL (digital affinity profiling via proximity ligation, sequencing); 10 mM Tris-HCl pH 7.5, 50 mM NaCl, 1 mM DTT, 4% glycerol, room temperature, 30 min; GST-TFs on glutathione beads, 16-mer random dsDNA library, 0.1% formaldehyde crosslink after washing; high values mean tight binding",
  "settings_in_all_cases": "protein: recombinant; tags: N-terminal GST; dsDNA, one strand shown",
  "key": {"ELK1": {"biological_target": "T1, ELK1 (Homo sapiens, UniProt P19419 1-428)", "T1 sequence": "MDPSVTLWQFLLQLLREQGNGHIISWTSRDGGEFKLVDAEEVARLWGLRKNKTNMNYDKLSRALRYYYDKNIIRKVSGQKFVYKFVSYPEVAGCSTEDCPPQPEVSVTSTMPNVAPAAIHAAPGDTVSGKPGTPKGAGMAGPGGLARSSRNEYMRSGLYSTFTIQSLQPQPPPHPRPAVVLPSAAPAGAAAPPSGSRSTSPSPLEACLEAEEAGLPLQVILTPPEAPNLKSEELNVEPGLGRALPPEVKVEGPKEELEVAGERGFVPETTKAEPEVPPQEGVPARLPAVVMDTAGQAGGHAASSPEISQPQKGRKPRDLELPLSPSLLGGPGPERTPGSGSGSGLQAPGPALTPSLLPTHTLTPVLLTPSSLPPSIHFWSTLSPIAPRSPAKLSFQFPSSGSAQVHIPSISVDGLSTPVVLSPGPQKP", "how_it_was_run": "(§1)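 Human transcription factors fused to GST were expressed in yeast, captured on glutathione beads, given DNA barcodes and pooled with a GST-only negative control. Pools were incubated with 200 nmole of a 16-mer random double-stranded DNA library in Tris/NaCl/DTT/glycerol buffer at room temperature for 30 min. They were then washed, crosslinked with 0.1% formaldehyde, proximity-ligated (BsaI/T4 ligase, 1 h, 37 °C), PCR-amplified and sequenced on an Illumina NextSeq500. Binding signal is each 6-mer's read frequency for a factor divided by its frequency for the GST control.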"}, "ELF1": {"biological_target": "ELF1 (Homo sapiens, UniProt P32519 1-619)", "sequence (P32519 whole entry)": "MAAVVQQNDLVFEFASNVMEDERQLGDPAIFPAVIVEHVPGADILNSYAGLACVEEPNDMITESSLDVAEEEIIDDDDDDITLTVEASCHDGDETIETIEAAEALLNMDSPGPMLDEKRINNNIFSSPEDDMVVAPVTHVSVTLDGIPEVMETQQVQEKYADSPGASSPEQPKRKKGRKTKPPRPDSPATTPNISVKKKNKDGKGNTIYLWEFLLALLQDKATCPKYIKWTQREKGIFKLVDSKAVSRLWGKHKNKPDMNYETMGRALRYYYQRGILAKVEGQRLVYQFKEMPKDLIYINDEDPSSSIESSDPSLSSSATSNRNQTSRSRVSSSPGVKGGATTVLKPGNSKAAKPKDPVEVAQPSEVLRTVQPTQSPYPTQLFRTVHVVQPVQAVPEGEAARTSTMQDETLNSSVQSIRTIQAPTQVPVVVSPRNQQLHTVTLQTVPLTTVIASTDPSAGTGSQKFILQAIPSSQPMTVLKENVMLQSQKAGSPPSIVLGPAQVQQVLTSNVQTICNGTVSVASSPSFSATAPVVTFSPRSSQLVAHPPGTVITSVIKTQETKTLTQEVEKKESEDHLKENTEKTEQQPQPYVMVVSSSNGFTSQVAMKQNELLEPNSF", "how_it_was_run": "as §1"}, "SPIB": {"biological_target": "SPIB (Homo sapiens, UniProt Q01892 1-262)", "sequence (Q01892 whole entry)": "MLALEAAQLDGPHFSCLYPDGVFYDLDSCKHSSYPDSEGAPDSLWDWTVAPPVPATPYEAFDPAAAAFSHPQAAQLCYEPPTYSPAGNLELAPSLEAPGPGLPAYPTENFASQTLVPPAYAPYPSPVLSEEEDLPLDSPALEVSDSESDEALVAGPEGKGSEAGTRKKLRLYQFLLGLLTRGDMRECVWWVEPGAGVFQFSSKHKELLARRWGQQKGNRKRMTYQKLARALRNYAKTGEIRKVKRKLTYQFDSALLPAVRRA", "how_it_was_run": "as §1"}, "SPIC": {"biological_target": "T2, SPIC (Homo sapiens, UniProt Q8N5J4 1-248)", "T2 sequence": "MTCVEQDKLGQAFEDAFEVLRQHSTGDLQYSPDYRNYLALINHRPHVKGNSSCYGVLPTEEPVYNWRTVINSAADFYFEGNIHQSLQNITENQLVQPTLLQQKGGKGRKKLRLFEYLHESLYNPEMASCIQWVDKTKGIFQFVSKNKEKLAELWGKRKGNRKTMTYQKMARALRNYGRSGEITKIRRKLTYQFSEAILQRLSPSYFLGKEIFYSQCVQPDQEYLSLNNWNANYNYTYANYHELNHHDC", "how_it_was_run": "as §1"}, "ELK4": {"biological_target": "T3, ELK4 (Homo sapiens, UniProt P28324-2 1-405)", "T3 sequence": "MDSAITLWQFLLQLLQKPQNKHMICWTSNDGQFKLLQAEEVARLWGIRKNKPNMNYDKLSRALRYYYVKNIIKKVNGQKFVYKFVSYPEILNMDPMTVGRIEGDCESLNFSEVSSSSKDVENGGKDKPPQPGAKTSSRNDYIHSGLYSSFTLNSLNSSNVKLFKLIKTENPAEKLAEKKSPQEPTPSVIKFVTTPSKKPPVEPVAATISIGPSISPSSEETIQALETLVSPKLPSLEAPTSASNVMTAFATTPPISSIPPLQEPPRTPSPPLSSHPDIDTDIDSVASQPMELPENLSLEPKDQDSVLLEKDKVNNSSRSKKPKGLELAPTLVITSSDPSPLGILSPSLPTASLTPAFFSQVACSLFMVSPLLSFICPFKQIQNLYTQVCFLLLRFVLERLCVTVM", "how_it_was_run": "as §1"}, "ETV2": {"biological_target": "T4, ETV2 (Homo sapiens, UniProt O00321 1-342)", "T4 sequence": "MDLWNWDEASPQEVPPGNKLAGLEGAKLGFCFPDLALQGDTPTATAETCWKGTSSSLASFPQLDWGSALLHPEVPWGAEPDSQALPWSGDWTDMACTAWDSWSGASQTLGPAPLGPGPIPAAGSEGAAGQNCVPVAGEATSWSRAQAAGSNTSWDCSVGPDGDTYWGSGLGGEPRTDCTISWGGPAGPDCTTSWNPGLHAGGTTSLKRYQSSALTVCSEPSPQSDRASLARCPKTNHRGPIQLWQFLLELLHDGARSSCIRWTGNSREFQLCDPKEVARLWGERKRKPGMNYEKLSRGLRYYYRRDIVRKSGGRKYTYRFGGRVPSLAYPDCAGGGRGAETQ", "how_it_was_run": "as §1"}, "ERF": {"biological_target": "T5, ERF (Homo sapiens, UniProt P50548 1-548)", "T5 sequence": "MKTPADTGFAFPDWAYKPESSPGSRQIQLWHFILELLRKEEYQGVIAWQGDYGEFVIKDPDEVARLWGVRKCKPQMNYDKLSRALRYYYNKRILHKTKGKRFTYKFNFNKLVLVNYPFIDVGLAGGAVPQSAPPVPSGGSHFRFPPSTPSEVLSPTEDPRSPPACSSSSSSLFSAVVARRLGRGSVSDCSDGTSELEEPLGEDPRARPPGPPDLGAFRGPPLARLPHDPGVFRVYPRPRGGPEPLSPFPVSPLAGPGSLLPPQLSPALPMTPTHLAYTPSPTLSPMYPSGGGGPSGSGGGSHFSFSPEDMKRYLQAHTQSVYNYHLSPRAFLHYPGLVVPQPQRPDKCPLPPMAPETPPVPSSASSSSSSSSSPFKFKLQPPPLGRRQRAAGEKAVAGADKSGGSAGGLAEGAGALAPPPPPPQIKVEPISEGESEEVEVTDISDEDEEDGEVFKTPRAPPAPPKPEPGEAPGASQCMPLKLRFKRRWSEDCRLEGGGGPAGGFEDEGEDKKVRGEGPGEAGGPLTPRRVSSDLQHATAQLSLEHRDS", "how_it_was_run": "as §1"}, "ETV3L": {"biological_target": "T6, ETV3L (Homo sapiens, UniProt Q6ZN32 1-361)", "T6 sequence": "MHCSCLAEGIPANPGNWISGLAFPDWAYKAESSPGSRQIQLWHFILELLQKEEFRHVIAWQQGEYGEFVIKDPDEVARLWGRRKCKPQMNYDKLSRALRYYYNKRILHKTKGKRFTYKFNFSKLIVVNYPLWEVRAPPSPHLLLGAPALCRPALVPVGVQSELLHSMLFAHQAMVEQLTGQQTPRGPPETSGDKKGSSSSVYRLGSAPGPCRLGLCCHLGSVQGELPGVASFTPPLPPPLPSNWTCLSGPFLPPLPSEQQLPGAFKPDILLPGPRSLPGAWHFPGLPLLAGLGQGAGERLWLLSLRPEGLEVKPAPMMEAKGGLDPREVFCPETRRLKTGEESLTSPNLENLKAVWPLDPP", "how_it_was_run": "as §1"}, "ETS2": {"biological_target": "T7, ETS2 (Homo sapiens, UniProt P15036 1-469)", "T7 sequence": "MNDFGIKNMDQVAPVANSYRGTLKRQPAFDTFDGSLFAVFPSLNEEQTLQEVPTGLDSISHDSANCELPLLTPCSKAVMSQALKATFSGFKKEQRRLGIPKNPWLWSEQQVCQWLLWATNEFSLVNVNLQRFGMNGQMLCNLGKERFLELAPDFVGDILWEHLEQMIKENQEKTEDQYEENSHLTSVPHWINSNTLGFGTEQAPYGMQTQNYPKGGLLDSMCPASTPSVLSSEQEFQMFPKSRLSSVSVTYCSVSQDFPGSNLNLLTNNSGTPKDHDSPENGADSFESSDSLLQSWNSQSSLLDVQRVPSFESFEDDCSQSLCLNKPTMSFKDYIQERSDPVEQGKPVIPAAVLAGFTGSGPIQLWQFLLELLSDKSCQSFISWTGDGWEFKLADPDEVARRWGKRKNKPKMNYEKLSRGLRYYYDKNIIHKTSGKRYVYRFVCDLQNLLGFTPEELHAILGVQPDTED", "how_it_was_run": "as §1"}, "ETV3": {"biological_target": "T8, ETV3 (Homo sapiens, UniProt P41162-2 1-143)", "T8 sequence": "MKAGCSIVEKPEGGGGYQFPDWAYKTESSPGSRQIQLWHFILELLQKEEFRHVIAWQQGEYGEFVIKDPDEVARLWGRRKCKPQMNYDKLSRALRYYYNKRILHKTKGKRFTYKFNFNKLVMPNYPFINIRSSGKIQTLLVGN", "how_it_was_run": "as §1"}, "ETV6": {"biological_target": "ETV6 (Homo sapiens, UniProt P41212 1-452)", "sequence (P41212 whole entry)": "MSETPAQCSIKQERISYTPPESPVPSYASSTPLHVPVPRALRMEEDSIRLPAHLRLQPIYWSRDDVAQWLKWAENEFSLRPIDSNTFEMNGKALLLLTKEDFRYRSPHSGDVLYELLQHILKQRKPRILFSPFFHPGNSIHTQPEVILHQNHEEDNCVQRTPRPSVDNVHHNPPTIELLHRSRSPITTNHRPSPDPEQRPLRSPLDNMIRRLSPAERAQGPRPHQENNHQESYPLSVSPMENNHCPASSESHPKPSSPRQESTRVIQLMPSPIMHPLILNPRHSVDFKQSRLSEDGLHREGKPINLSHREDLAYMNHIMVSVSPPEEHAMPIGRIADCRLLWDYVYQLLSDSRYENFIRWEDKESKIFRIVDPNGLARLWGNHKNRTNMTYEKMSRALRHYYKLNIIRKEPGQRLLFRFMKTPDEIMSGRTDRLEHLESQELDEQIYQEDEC", "how_it_was_run": "as §1"}, "GABPA": {"biological_target": "T9, GABPA (Homo sapiens, UniProt Q06546 1-454)", "T9 sequence": "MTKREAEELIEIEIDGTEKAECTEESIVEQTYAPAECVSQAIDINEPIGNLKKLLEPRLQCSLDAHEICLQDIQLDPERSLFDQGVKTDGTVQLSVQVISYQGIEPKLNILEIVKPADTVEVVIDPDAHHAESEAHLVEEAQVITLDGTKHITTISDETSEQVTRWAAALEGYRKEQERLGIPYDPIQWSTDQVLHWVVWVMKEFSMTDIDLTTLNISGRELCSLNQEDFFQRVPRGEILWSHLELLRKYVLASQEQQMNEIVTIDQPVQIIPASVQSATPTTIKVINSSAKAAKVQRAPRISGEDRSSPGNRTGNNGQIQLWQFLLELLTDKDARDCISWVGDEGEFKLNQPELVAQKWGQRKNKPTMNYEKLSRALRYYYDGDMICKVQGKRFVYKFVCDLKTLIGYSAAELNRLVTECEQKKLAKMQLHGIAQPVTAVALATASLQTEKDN", "how_it_was_run": "as §1"}, "ELF3": {"biological_target": "T10, ELF3 (Homo sapiens, UniProt P78545 1-371)", "T10 sequence": "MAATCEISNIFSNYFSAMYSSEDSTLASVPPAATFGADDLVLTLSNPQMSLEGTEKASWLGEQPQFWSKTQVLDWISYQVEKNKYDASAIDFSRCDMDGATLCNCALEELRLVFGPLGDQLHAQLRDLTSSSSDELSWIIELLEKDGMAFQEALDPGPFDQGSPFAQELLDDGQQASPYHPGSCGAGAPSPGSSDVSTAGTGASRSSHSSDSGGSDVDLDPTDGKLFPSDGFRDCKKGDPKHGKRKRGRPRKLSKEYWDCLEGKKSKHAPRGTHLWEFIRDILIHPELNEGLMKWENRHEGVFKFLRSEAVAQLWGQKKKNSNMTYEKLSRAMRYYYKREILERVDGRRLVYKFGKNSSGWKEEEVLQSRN", "how_it_was_run": "as §1"}},
  "data": [
    {"sequence": "GTGCCT", "values": [
      {"measurement": "binding signal", "setting": "ELK1", "value": "1.05 fold enrichment (6-mer frequency, TF over GST control)"},
      {"measurement": "binding signal", "setting": "ELF1", "value": "1.02 fold enrichment (6-mer frequency, TF over GST control)"},
      {"measurement": "binding signal", "setting": "SPIB", "value": "1.05 fold enrichment (6-mer frequency, TF over GST control)"},
      {"measurement": "binding signal", "setting": "SPIC", "value": "1.2 fold enrichment (6-mer frequency, TF over GST control)"},
      {"measurement": "binding signal", "setting": "ELK4", "value": "1.16 fold enrichment (6-mer frequency, TF over GST control)"},
      {"measurement": "binding signal", "setting": "ETV2", "value": "1.22 fold enrichment (6-mer frequency, TF over GST control)"},
      {"measurement": "binding signal", "setting": "ERF", "value": "1.07 fold enrichment (6-mer frequency, TF over GST control)"},
      {"measurement": "binding signal", "setting": "ETV3L", "value": "1.17 fold enrichment (6-mer frequency, TF over GST control)"},
      {"measurement": "binding signal", "setting": "ETS2", "value": "1.06 fold enrichment (6-mer frequency, TF over GST control)"},
      {"measurement": "binding signal", "setting": "ETV3", "value": "1.07 fold enrichment (6-mer frequency, TF over GST control)"},
      {"measurement": "binding signal", "setting": "ETV6", "value": "1.02 fold enrichment (6-mer frequency, TF over GST control)"}
    ]},
    {"sequence": "CGGCAA", "values": [
      {"measurement": "binding signal", "setting": "ETV6", "value": "1.02 fold enrichment (6-mer frequency, TF over GST control)"}
    ]},
    {"sequence": "GGCAAT", "values": [
      {"measurement": "binding signal", "setting": "ELK1", "value": "1 fold enrichment (6-mer frequency, TF over GST control)"},
      {"measurement": "binding signal", "setting": "GABPA", "value": "1 fold enrichment (6-mer frequency, TF over GST control)"},
      {"measurement": "binding signal", "setting": "ELF3", "value": "1.01 fold enrichment (6-mer frequency, TF over GST control)"},
      {"measurement": "binding signal", "setting": "ERF", "value": "1.02 fold enrichment (6-mer frequency, TF over GST control)"}
    ]}
  ]
}
